# Assay results: PubChem BioAssay (NCATS)
# Inconclusive results are not listed. Entries that show only a call come without a potency. Calls of active or inactive are those of the source. The call rests on the fitted dose curve; in most records, active means well fitted inhibition curve with a large enough effect; inconclusive means small, poorly fitted or top-dose-only effect; inactive means flat fitted curve, though single readings scatter.
# Target: Calcium and integrin-binding protein 1 (Homo sapiens) (UniProt Q99828)
# Assay: Primary qHTS for Identification of Calcium Integrin Binding Protein 1 (CIB1) Competitor (AID 1508620);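 further: GST tagged CIB1 binding a fluorescein labelled alphaIIb integrin peptide tracer; top concentration of the series differs between compounds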
# Conditions: CIB1-GST / FITC-alphaIIb peptide fluorescence polarization; series mostly up to 114 µM
# Procedure, shortened: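 CIB1-GST (1 uM final) and compound incubated 15 min at room temperature before adding FITC-alphaIIb peptide tracer (100 nM final). Competition for binding read by fluorescence polarization (ex 480, em 540) after another 15 min at room temperature.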
# Calcium and integrin-binding protein 1 (Homo sapiens), sequence (Q99828 whole entry, looked up): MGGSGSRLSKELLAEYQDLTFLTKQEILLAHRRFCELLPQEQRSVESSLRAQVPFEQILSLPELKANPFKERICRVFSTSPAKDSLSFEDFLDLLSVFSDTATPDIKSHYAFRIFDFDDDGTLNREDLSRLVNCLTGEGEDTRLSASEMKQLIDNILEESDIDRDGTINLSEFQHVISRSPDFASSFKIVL
row,SMILES,Potency
1,Oc1ccc(COCc2ccccc2)c2cccnc12,inactive
2,COc1cccc(-c2ccc(CNc3ccc(N4CCN(C(=O)OC(C)(C)C)CC4)cc3)o2)c1,inactive
3,COc1cccc(C(=O)Nc2ccc(-c3nc4ccccc4[nH]3)cc2)c1,inactive
4,N#Cc1nc(Nc2cc(F)cc(F)c2)c2ncn(CCO)c2n1,inactive
5,Cc1ccnc(NC(=S)NC2CN(c3cccc(C(F)(F)F)c3)C2)c1,inactive
6,COc1ccc(-c2nnc3n2N=C(c2c(OC)cccc2OC)CS3)cc1,inactive
7,Cc1cc(C)nc(NC(=S)N2CCN(c3ccc([N+](=O)[O-])c4cccnc34)CC2)c1,inactive
8,CCC(=O)NC(c1cc(Cl)c2cccnc2c1O)C1CC1 (centres undefined),inactive
9,CC(C)c1ccccc1-c1nccc(NCc2ccc(-c3ccnc(C(F)(F)F)c3)cc2)n1,inactive
10,O=C(NC1CCCc2c1cnn2-c1ccc(F)cc1F)c1ccn[nH]1 (centres undefined),inactive
11,Cc1cc(C)nc(NC(=S)N2CCN(c3nccc4ccccc34)CC2)c1,inactive
12,Cc1cc(C)nc(NC(=S)N2CCN(c3cc(Br)cc(C(F)(F)F)c3)CC2)c1,inactive
13,O=S1(=O)N=C(OCc2ccccc2)c2ccccc21,inactive
14,NC(=O)C1CCN(c2nc(-c3ccc([N+](=O)[O-])cc3)cs2)CC1,inactive
15,O=C(O)c1ccc(-n2cccc2/C=C2\SC(=O)N(Cc3ccc(F)cc3)C2=O)cc1,inactive
16,CSc1ccc(-c2cncc(NC(=O)c3cccs3)c2)cc1,inactive
17,O=C(CNC(=O)c1cccc2ccccc12)OC(C(=O)Nc1cc(C(F)(F)F)ccc1Cl)c1ccccc1 (centres undefined),inactive
18,CCc1ccc(-c2nn3c(C)nnc3s2)cc1NC(=O)c1ccc(-c2cccc(Cl)c2)o1,inactive
19,Cc1nc(C)c(-c2ccc3ncnc(NCCc4cnc[nH]4)c3c2)s1,inactive
20,Fc1cc(Nc2nc(-c3ccncc3)nc3ccccc23)ccc1-n1cncn1,inactive

row,SMILES,Potency
1,O=S1(=O)N=C(Oc2ccc3ccccc3c2)c2ccccc21,inactive
2,OCC#CCSc1nnc(-c2cccc3ccccc23)o1,inactive
3,Cc1cc(C)nc(NC(=S)N2CCN(c3ccc(F)c(Cl)c3)CC2)c1,inactive
4,O=C1CCCC2=C1C1(CCSC1)N=C(Nc1nc3ccccc3o1)N2 (centres undefined),inactive
5,Cc1cnc(-c2ccccc2C(C)C)nc1NCc1ccc(-c2cccnc2)cc1,inactive
6,C/C(=C\c1ccsc1)C1Nc2cccc3cccc(c23)N1,inactive
7,O=C(Cc1nnc(-c2cc3ccccc3[nH]2)s1)Nc1cc(C(F)(F)F)ccc1Cl,inactive
8,COc1cccc(CNc2ccc(S(=O)(=O)Nc3cccs3)cc2)c1O,inactive
9,Fc1cc(F)cc(Nc2nc(Cl)nc(NC3CCCC3)n2)c1,inactive
10,N#Cc1ccccc1S(=O)(=O)N1CCN(S(=O)(=O)c2ccc3c(c2)OCCO3)CC1,inactive
11,O=C(O)c1c(-c2ccccc2)no[n+]1[O-],inactive
12,COc1ccc(C(=O)NCC(=O)OC(C(=O)Nc2cc(C(F)(F)F)ccc2Cl)c2ccccc2)cc1OC (centres undefined),inactive
13,CCOc1ccc(C(=O)Nc2ccc(-c3nc4ccccc4o3)cc2)cc1[N+](=O)[O-],inactive
14,O=C(OCC#CCSc1nnc(-c2cccs2)o1)c1ccc(F)cc1,inactive
15,O=C1CCCC2=C1C(c1cccnc1)N=C(Nc1nc3ccccc3o1)N2 (centres undefined),inactive
16,O=S1(=O)N=C(Oc2cccc3ccccc23)c2ccccc21,inactive
17,Cc1nnc(-c2cnn(C)c2N)n1CCCc1cccnc1,inactive
18,O=S(=O)(c1cccc(O)c1)N1CCN(S(=O)(=O)c2c(F)cccc2F)CC1,inactive
19,COc1ccc(N2CCN(S(=O)(=O)c3ccc4c(c3)CC(=O)N4)CC2)cc1,inactive
